PubChem BioAssay (EPA / NIEHS)
Inconclusive results are not listed. Calls of active or inactive are those of the source. The calls were made as follows, unless noted: active = hit-call score of the fitted dose curve at least 0.9, where 1 is the maximum; inactive = score below 0.9.

Key:
[1] = read-out: Monocyte Chemoattractant Protein-1 (MCP1), CCL2 (gene 6347); assay: BSK_LPS_MCP1: BioMAP Diversity Plus: LPS Assay for Monocyte Chemoattractant Protein-1 (MCP1) Biomarker Activity (AID 2283081); details: primary human HUVEC with PBMC; actives raise or lower the signal;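 as to AC50: secreted MCP-1 protein quantified by ELISA in culture supernatant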
Outline: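 ELISA read-out of MCP-1 after 24 h chemical dosing of a human umbilical vein endothelial cell/peripheral blood mononuclear cell co-culture stimulated with LPS. Gain or loss of signal fitted relative to DMSO controls.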

[2] = BSK_LPS_PGE2: BioMAP Diversity Plus: LPS Assay for Prostaglandin E2 (PGE2) Biomarker Activity (AID 2283082); details: primary human HUVEC with PBMC; actives raise or lower the signal;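 as to AC50: secreted prostaglandin E2 measured by ELISA in LPS-stimulated co-culture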
Outline: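 Endpoint derived from bidirectional curve fitting versus DMSO of ELISA-measured PGE2 in LPS-stimulated human primary vascular co-culture (HUVEC with PBMC) harvested at 24 h.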

[3] = read-out: Macrophage colony-stimulating factor (MCSF), CSF1 (gene 1435); assay: BSK_LPS_MCSF: BioMAP Diversity Plus: LPS Assay for Macrophage colony-stimulating factor (MCSF) Biomarker Activity (AID 2283083); details: primary human HUVEC with PBMC; actives raise or lower the signal
Outline: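 HUVEC + PBMC co-culture (human primary), 24 h post-dose; M-CSF by ELISA; gain/loss of signal fitted bidirectionally vs DMSO baseline.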

[4] = read-out: Tissue Factor, F3 (gene 2152); assay: BSK_LPS_TissueFactor: BioMAP Diversity Plus: LPS Assay for Tissue Factor Biomarker Activity (AID 2283084); details: primary human HUVEC with PBMC; actives raise or lower the signal
Outline: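 HUVEC/PBMC co-culture, LPS-activated; CD142 ELISA read 24 h post-dose; bidirectional curve fit vs DMSO negative control.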

[5] = read-out: Tumor necrosis factor (Homo sapiens) (UniProt P01375); assay: BSK_LPS_TNFa: BioMAP Diversity Plus: LPS Assay for Tumour Necrosis Factor alpha (TNFa) Biomarker Activity (AID 2283085); details: primary human HUVEC with PBMC; actives raise or lower the signal
Outline: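 Primary human vascular co-culture of HUVEC and PBMC; TNFa ELISA 24 h after treatment, analysed as increase or decrease relative to DMSO control.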

[6] = read-out: Vascular cell adhesion molecule 1 (VCAM1), VCAM1 (gene 7412); assay: BSK_LPS_VCAM1: BioMAP Diversity Plus: LPS Assay for Vascular cell adhesion molecule 1 (VCAM1) Biomarker Activity (AID 2283086); details: primary human HUVEC with PBMC; actives raise or lower the signal
Outline: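 Primary human vascular co-culture (umbilical vein endothelium plus PBMC) stimulated with LPS received chemical; 24 h later VCAM-1 was read by ELISA. Overt cytotoxicity was assessed by sulforhodamine B staining of parallel cultures at the same time point.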

CD38, CD38 (gene 952) = assay: BSK_SAg_CD38: BioMAP Diversity Plus: SAg Assay for CD38 Biomarker Activity (AID 2283087); details: primary human HUVEC with PBMC; actives raise or lower the signal
Outline: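 Fluorescence ELISA of cell-surface CD38 served as the read-out, with either increase or decrease fitted against DMSO controls. Cells were a human umbilical vein endothelium plus PBMC co-culture under SEB/TSST-1 stimulation, measured 24 h after dosing.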

CD40, CD40 (gene 958) = assay: BSK_SAg_CD40: BioMAP Diversity Plus: SAg Assay for CD40 Biomarker Activity (AID 2283088); details: primary human HUVEC with PBMC; actives raise or lower the signal
Outline: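 HUVEC/PBMC co-culture, 24 h post-dose; CD40 by ELISA, fluorescence intensity; bidirectional fit vs DMSO negative control.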

CD69, CD69 (gene 969) = assay: BSK_SAg_CD69: BioMAP Diversity Plus: SAg Assay for CD69 Biomarker Activity (AID 2283089); details: primary human HUVEC with PBMC; actives raise or lower the signal;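 as to AC50: cell surface CD69 protein quantified by ELISA with fluorescence detection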
Outline: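 HUVEC co-cultured with PBMC were dosed with chemical, and CD69 was measured by ELISA with fluorescence read-out 24 h later. Bidirectional curve fitting used DMSO as negative control and activity baseline.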

[7] = read-out: Monocyte Chemoattractant Protein-1 (MCP1), CCL2 (gene 6347); assay: BSK_SAg_MCP1: BioMAP Diversity Plus: SAg Assay for Monocyte Chemoattractant Protein-1 (MCP1) Biomarker Activity (AID 2283090); details: primary human HUVEC with PBMC; actives raise or lower the signal
Outline: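 MCP-1 levels in the endothelial–PBMC SAg co-culture were quantified by ELISA at 24 h post-dosing; both increases and decreases versus DMSO scored. Cytotoxicity monitored by SRB total protein in parallel cultures.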

[8] = read-out: E-selectin (Homo sapiens) (UniProt P16581); assay: BSK_SAg_Eselectin: BioMAP Diversity Plus: SAg Assay for Eselectin Biomarker Activity (AID 2283091); details: primary human HUVEC with PBMC; actives raise or lower the signal
Outline: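 E-selectin ELISA readout at 24 h post-dosing in human umbilical vein endothelial cell/PBMC co-culture; gain or loss of signal fitted relative to DMSO baseline.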

[9] = read-out: Monokine induced gamma interferon (MIG), CXCL9 (gene 4283); assay: BSK_SAg_MIG: BioMAP Diversity Plus: SAg Assay for Monokine induced gamma interferon (MIG) Biomarker Activity (AID 2283092); details: primary human HUVEC with PBMC; actives raise or lower the signal
Outline: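 HUVEC plus human PBMC co-culture, chemicals dosed and MIG (CXCL9) quantified by ELISA at 24 h. Bidirectional curve fitting against DMSO as negative control and baseline, so both gain and loss of signal count as activity.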

[10] = BSK_SAg_PBMCCytotoxicity: PBMC Cytotoxicity Assessment in the BioMAP Diversity Plus: SAg Assay (AID 2283093); details: primary human HUVEC with PBMC;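 also: PBMC viability measured as Alamar Blue reduction fluorescence at 546/580 nm; fitted both ways against DMSO so a hit may be loss or gain of signal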;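 as to AC50: PBMC superantigen activated with SEB plus TSST-1 one hour after compound addition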
Outline: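 Compound added to 75,000 PBMC/well for 1 h; SEB and TSST-1 then added at 20 ng/mL final each; 90 h incubation; Alamar Blue 6 h; read 546/580 nm ex/em. Activity fitted bidirectionally relative to DMSO baseline.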

[11] = read-out: Interleukin-8 (IL8), CXCL8 (gene 3576); assay: BSK_SAg_IL8: BioMAP Diversity Plus: SAg Assay for Interleukin-8 (IL8) Biomarker Activity (AID 2283094); details: primary human HUVEC with PBMC; actives raise or lower the signal
Outline: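 In this co-culture of human umbilical vein endothelium with peripheral blood mononuclear cells, IL-8 is assayed by ELISA at 24 h. DMSO serves as baseline for bidirectional curve fitting.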

[12] = BSK_SAg_SRB: Viability Assessment in the BioMAP Diversity Plus: SAg Assay (AID 2283096); details: primary human HUVEC with PBMC;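 also: cells read one day after compound addition; hits may be either gain or loss of signal compared with DMSO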
Outline: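 Total protein by sulforhodamine B staining, 24 h after dosing, in HUVEC–PBMC co-culture; DMSO-referenced bidirectional fitting.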

[13] = target: human CYP19A1, CYP19A1 (gene 1588) (UniProt P11511); assay: NVS_ADME_hCYP19A1: NovaScreen (NVS) CYP450-related Enzyme Activity (ADME) Assay for human CYP19A1 (AID 2283098; active = hit-call score of the fitted dose curve at least 0.9, where 1 is the maximum)
Sequence of human CYP19A1, CYP19A1 (gene 1588) (P11511 whole entry, looked up): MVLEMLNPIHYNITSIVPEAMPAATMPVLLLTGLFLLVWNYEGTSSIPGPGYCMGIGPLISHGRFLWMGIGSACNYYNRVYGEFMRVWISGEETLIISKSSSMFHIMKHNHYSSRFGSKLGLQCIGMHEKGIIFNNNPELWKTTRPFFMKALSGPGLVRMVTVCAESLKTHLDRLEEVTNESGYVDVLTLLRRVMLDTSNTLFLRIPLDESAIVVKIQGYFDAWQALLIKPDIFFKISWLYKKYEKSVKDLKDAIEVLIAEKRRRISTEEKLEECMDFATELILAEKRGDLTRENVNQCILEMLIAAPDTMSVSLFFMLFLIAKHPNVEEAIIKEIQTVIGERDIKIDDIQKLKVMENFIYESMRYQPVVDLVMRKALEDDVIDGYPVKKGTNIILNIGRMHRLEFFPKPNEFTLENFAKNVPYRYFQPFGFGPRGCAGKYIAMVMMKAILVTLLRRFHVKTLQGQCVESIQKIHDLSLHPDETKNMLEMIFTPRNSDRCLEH
Outline: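 Biochem, cell-free; recombinant enzyme + specific substrate; fluorescence intensity at 0.5 h post-dose; 10 uM duplicate primary, conc. series for actives; acetonitrile = negative control/baseline; positive and negative controls on every plate.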

[14] = BSK_SAg_Proliferation: Cell Proliferation Assessment in the BioMAP Diversity Plus: SAg Assay (AID 2283095); details: primary human HUVEC with PBMC;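 also: relative cell number as total protein by SRB absorbance in sub-confluent culture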
Outline: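 Readout is SRB-stained protein (560 nm) in a primary human HUVEC and PBMC co-culture; sub-confluent cultures are read at 96 h. Activity is fitted bidirectionally using DMSO as baseline.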

[15] = target: human CYP1A1, CYP1A1 (gene 1543) (UniProt P04798); assay: NVS_ADME_hCYP1A1: NovaScreen (NVS) CYP450-related Enzyme Activity (ADME) Assay for human CYP1A1 (AID 2283100; active = hit-call score of the fitted dose curve at least 0.9, where 1 is the maximum)
Sequence of human CYP1A1, CYP1A1 (gene 1543) (P04798 whole entry, looked up): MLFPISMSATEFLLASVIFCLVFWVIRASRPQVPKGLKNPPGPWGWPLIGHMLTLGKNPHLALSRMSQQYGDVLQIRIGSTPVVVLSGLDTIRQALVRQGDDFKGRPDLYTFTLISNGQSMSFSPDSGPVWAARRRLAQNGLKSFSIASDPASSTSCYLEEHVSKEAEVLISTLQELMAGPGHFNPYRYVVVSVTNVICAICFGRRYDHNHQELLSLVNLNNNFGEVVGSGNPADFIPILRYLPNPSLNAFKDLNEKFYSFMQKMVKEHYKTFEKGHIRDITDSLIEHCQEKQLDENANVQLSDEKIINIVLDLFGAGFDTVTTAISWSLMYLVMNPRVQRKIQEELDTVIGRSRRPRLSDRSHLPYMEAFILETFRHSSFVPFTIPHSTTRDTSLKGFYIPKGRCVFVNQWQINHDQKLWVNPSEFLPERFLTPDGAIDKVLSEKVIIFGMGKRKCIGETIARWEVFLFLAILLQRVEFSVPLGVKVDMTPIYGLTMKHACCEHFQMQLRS
Outline: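 Read-out: fluorescence intensity from enzymatic turnover of substrate by recombinant CYP1A1, loss of signal indicating inhibition. Incubation 1 h post-dose. Primary single-point 10 uM in duplicate; actives rerun singly with top concentration 20 uM.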

[16] = target: human CYP2B6, CYP2B6 (gene 1555) (UniProt P20813); assay: NVS_ADME_hCYP2B6: NovaScreen (NVS) CYP450-related Enzyme Activity (ADME) Assay for human CYP2B6 (AID 2283101; active = hit-call score of the fitted dose curve at least 0.9, where 1 is the maximum)
Sequence of human CYP2B6, CYP2B6 (gene 1555) (P20813 whole entry, looked up): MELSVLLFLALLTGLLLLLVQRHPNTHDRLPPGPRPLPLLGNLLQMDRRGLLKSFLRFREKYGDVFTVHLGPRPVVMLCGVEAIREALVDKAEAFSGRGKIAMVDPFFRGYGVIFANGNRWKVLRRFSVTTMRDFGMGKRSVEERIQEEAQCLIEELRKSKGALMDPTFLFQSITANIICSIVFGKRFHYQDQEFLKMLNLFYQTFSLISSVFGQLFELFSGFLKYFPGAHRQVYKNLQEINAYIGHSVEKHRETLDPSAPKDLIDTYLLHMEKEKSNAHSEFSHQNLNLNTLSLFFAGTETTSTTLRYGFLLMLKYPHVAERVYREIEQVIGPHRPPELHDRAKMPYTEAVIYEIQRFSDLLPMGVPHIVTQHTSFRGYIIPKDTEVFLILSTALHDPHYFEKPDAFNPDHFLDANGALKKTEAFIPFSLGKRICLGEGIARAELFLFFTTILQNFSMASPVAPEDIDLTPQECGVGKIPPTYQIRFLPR
Outline: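 Recombinant human CYP2B6 with fluorogenic substrate, read by fluorescence intensity 1 h after dosing. Primary screen in duplicate at 10 uM, actives followed in concentration series; signal loss relative to acetonitrile control.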

Measured: AC50

Sequence of E-selectin (Homo sapiens) (P16581 whole entry, looked up): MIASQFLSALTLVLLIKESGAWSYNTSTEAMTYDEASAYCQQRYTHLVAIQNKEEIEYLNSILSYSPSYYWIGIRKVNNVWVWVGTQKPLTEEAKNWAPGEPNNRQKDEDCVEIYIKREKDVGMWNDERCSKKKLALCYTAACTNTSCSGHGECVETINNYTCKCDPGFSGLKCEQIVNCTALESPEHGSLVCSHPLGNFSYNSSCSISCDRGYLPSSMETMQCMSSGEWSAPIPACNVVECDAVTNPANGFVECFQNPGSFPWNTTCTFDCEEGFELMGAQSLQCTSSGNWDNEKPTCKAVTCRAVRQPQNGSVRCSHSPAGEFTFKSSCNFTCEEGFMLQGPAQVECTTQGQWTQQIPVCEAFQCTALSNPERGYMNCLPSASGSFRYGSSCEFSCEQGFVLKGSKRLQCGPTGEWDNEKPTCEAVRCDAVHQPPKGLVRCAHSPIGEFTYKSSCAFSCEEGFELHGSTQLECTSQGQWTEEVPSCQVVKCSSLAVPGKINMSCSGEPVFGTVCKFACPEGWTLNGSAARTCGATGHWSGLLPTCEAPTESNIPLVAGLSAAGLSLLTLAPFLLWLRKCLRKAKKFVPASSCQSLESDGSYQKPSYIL
Sequence of Tumor necrosis factor (Homo sapiens) (P01375 whole entry, looked up): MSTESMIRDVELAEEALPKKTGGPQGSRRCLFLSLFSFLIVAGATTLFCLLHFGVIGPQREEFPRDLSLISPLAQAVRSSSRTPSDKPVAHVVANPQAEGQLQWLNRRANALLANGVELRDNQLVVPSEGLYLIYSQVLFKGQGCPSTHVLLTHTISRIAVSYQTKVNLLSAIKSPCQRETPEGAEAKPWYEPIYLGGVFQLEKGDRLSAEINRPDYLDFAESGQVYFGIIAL

Nc1nc(Cl)nc2c1ncn2[C@H]1C[C@H](O)[C@@H](CO)O1
inactive: [2] | [6] | CD38, CD38 (gene 952) | [9] | [11] | [13]
active: [1] 0.659 µM | [3] 1.08 µM | [4] 3.37 µM | [5] 5.4 µM | CD40, CD40 (gene 958) 1.6 µM | CD69, CD69 (gene 969) 4.31 µM | [7] 3.09 µM | [8] 9.32 µM | [10] 0.642 µM | [12] 0.554 µM

O=NO
not listed: [13] | [14] | [15] | [16]
inactive: all other assays above

Oc1ccc(O)cc1
active: [1] 25.8 µM | [2] 30 µM | [3] 9.78 µM | [5] 28.9 µM | [6] 20 µM | CD38, CD38 (gene 952) 36.5 µM | CD40, CD40 (gene 958) 11.4 µM | CD69, CD69 (gene 969) 20 µM | [10] 12.8 µM | [14] 7.06 µM
inactive: [4] | [7] | [9] | [11] | [12]

CCCC[C@H]1CN(CC2CCOCC2)C(=O)OC12CCN(C1(C)CCN(C(=O)c3c(C)ncnc3C)CC1)CC2
not listed: [8] | [13] | [15] | [16]
inactive: all other assays above

N[C@@H](Cc1c[nH]c2ccccc12)C(=O)O
not listed: [8] | [13] | [15] | [16]
inactive: all other assays above

C/C=C/c1ccc(OC)cc1
active: [1] 13.8 µM
not listed: [8] | [13] | [15] | [16]
inactive: all other assays above

CC(C)NCC(O)c1ccc(O)c(O)c1 (stereo not drawn)
active: [5] 0.262 µM | [10] 13.5 µM | [14] 24.5 µM
not listed: [8] | [13] | [15] | [16]
inactive: all other assays above

CCC(C)N(C)C(=O)c1cc2ccccc2c(-c2ccccc2Cl)n1 (stereo not drawn)
not listed: [13] | [14] | [16]
inactive: all other assays above

CC(C)(O)c1ccc(CNC(=O)c2cccnc2Oc2ccc(F)cc2)cc1
active: [5] 0.598 µM | CD38, CD38 (gene 952) 1.19 µM | [7] 1.16 µM | [8] 0.737 µM
not listed: [13] | [14] | [16]
inactive: all other assays above

CC(C)COC(=O)CCCCC(=O)OCC(C)C
not listed: [13] | [14] | [15] | [16]
inactive: all other assays above

NC(=Nc1ccccc1)Nc1ccccc1
active: [3] 5.45 µM
not listed: [8] | [13] | [15] | [16]
inactive: all other assays above

CCN(CC)CCOc1ccc(C(=C(Cl)c2ccccc2)c2ccccc2)cc1
active: [1] 14.3 µM | [2] 8.26 µM | [3] 9.21 µM | [4] 29.8 µM | [5] 11.8 µM | [6] 13.2 µM | CD38, CD38 (gene 952) 8.84 µM | CD40, CD40 (gene 958) 11 µM | CD69, CD69 (gene 969) 12.4 µM | [7] 11.2 µM | [9] 13.8 µM | [10] 6.29 µM | [11] 7.87 µM | [12] 11.1 µM | [16] 11.3 µM

O=C(O)c1cccnc1
not listed: [8] | [13] | [14] | [15] | [16]
inactive: all other assays above

c1ccc2occc2c1
not listed: [8] | [13] | [14] | [15] | [16]
inactive: all other assays above

CC(=O)CC(c1ccccc1)c1c(O)c2ccccc2oc1=O (stereo not drawn)
active: [5] 0.711 µM
not listed: [8] | [13] | [14] | [15] | [16]
inactive: all other assays above

CC(C)OC(=O)C(C)(C)Oc1ccc(C(=O)c2ccc(Cl)cc2)cc1
inactive: [2] | [4] | [5] | [9] | [10]
active: [1] 29.7 µM | [3] 27.3 µM | [6] 32.2 µM | CD38, CD38 (gene 952) 16.1 µM | [7] 20 µM | [8] 33.5 µM | [11] 29.1 µM | [14] 29.5 µM | [12] 28.9 µM

O=C1O[C@H]([C@H](O)CO)C(O)=C1O
not listed: [8] | [13] | [14] | [15] | [16]
inactive: all other assays above
